{"source": "PubChem BioAssay AID493001", "about": "(Johns Hopkins Ion Channel Center, 2010)", "note": "Among all 1,900 compounds or so, about 430 (23%) were called active.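 The calls were made as follows: active = duplicate-averaged calcium rise in uninduced cells above buffer wells' mean plus 5 SD; inactive = the rest.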 This excerpt belongs to a sample that is enriched for actives.", "data": [{"test": "direct calcium signal without carbachol stimulation – cell-based, HEK293 M3R, non-induced, no carbachol, second counter-screen, artefact control for RGS4 inhibitor project, confirmation (AID 493001)", "conditions": "Fluo-4 calcium, at 10 µM; stronger effect = higher value", "values": [{"smiles": "O=C1NC(=O)N(Cc2ccco2)C(=O)/C1=C\\c1ccc(-c2ccc(F)cc2)o1", "calcium response (agonist-mode artifact)": "152% (active)"}, {"smiles": "Cc1ccc2c(c1)=C/C(=C\\c1c(O)[nH]c(=O)[nH]c1=O)C(=O)N=2", "calcium response (agonist-mode artifact)": "inactive"}, {"smiles": "CCN1C(=O)C(=Cc2c(C)n(CC(=O)NCC3CCCO3)c3ccccc23)C(=O)N(CC)C1=S", "note": "(centres undefined)", "calcium response (agonist-mode artifact)": "13.5% (active)"}, {"smiles": "O=C(N/N=C/c1c(O)n(Cc2ccccc2)c(=O)[nH]c1=O)c1ccccc1", "calcium response (agonist-mode artifact)": "inactive"}]}]}
